Data from PubChem BioAssay.
Calls of active or inactive are those of the source.

Assay: S. pombe growth modifiers, basal conditions – strain 972, OD600, 24 h, no modulator, primary screen (AID 1090);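 note: basal condition with compound alone and no growth modifier present; test concentration not given here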
Conditions: S. pombe 972 growth, higher = more signal, called active from +8 up or from −8 down
In the case of `O=c1cccc(CCc2ccccc2)o1`, the z-score is reported as -2.06 (inactive).
With `COc1ccc([Si](C)(C)[C@H]2[C@H](CCn3cc(CCO)nn3)O[C@@]3(C(=O)N(Cc4ccc(N5CCOC5=O)cc4)c4ccccc43)[C@@H]2C)cc1` the z-score was 0.928 (inactive).
In the case of `C=CC[C@@H](OC(=O)Nc1ccc(OC)cc1)c1ccc(O)c2ccccc12`, the z-score is reported as -19.6 (active).
For `CC(c1ccccc1)C(O)C1C=CC2C(=O)NC(=O)C2N1Nc1ccccn1` (stereo unspecified), the z-score was 0.704 (inactive).
In the case of `CC(C)CNC(=O)[C@@H]1c2ccccc2C(=O)N(Cc2cc(C(F)(F)F)cc(C(F)(F)F)c2)[C@H]1c1ccc(CO)cc1`, the z-score is reported as -0.989 (inactive).
In the case of `C[C@]1(C(=O)NCc2ccccc2)c2ccccc2C(=O)N(Cc2cc(F)cc(C(F)(F)F)c2)[C@H]1c1ccc(CO)cc1`, the z-score is reported as -0.325 (inactive).
In the case of `O=C1O[C@H](c2ccccc2)[C@H](c2ccccc2)N2[C@H]1[C@@H](C(=O)Nc1nc3ccccc3s1)[C@]1(C(=O)Nc3ccccc31)[C@H]2c1ccc(O)cc1`, the z-score is reported as -0.0898 (inactive).
For `CN(C)CCCNC(=O)[C@@]1(Cc2ccccc2I)c2ccccc2C(=O)N(Cc2ccccc2C(F)(F)F)[C@H]1c1ccc(CO)cc1`, the z-score was -19.8 (active).
For `CCCCCN1CC=CC23O[C@@H]4C=CCOC(=O)[C@@H]4[C@H]2C(=O)N(CCCO)[C@@H]3C1=O` (stereo partly specified), the z-score was -0.717 (inactive).
For `C=C(CCCC)/C(=C/C[C@H](OC(C)=O)c1ccc(CO)o1)c1cnc2ccccc2c1`, the z-score was -0.923 (inactive).
With `CC(C)NC(=O)[C@@]1(Cc2ccccc2I)c2ccccc2C(=O)N(Cc2ccccc2)[C@H]1c1ccc(CO)cc1` the z-score was -1.5 (inactive).
For `O=C1C2C=CC(C(O)c3ccc(B(O)O)cc3)N(Nc3ccccc3)C2C(=O)N1c1ccccc1` (stereo unspecified), the z-score was -4.7 (inactive).
In the case of `O=C1C[C@]2(c3ccc([N+](=O)[O-])cc3)C(=O)N(CC(F)(F)F)c3cc(CO)ccc3[C@H]2N1CC12CC3CC(CC(C3)C1)C2`, the z-score is reported as 1.21 (inactive).
With `N#Cc1ccc(NN2C(C(O)c3cccs3)C=CC3C(=O)N(c4ccccc4)C(=O)C32)cc1` (stereo unspecified) the z-score was 1.73 (inactive).
With `COCCOC(=O)N1C(=O)[C@@]2(c3cc(C#CCNC(N)=O)ccc31)[C@H](C(=O)N1CCc3cc(OC)c(OC)cc3C1)[C@H]1C(=O)O[C@H](c3ccccc3)[C@H](c3ccccc3)N1[C@@H]2c1ccc(OCCO)cc1` the z-score was 0.575 (inactive).
For `CC(=O)Nc1cc(Br)ccc1C(=O)O`, the z-score was 0.331 (inactive).
In the case of `C=CCOC(=O)[C@@H]1[C@H]2C(=O)O[C@H](c3ccccc3)[C@H](c3ccccc3)N2[C@H](c2ccc(OCCOC(=O)[C@@H]3C[C@@H]4C(=O)N[C@@H](Cc5ccccc5)C(=O)N4[C@@H]3c3cccc(OCCO)c3)cc2)[C@@]12C(=O)Nc1ccc(I)cc12`, the z-score is reported as 2.04 (inactive).
For `[N-]=[N+]=NCc1ccccc1C[C@]1(C(=O)O)N=C(c2ccc(OCCCO)cc2)O[C@H]1c1ccccc1CN=[N+]=[N-]`, the z-score was -3.09 (inactive).
For `NCCCCCNC(=O)[C@H]1C[C@H]2C(=O)NCC(=O)N2[C@H]1c1cccc(OCCO)c1`, the z-score was -1.02 (inactive).
With `COc1cc2c(cc1OC)CN(C(=O)[C@@H]1[C@H]3C(=O)O[C@H](c4ccccc4)[C@H](c4ccccc4)N3[C@H](c3ccccc3OCCO)[C@@]13C(=O)Nc1ccc(C#CCNC(N)=O)cc13)CC2` the z-score was 1 (inactive).
For `C=C(COC)C(=O)CC[C@H](OC(C)=O)c1cccc(OCCO)c1`, the z-score was -1.34 (inactive).
For `CCOC(=O)C[C@H]1[C@H](OC(=O)Cc2ccc3c(c2)OCO3)[C@@H](NC(=O)C2CCCCC2)c2cc(OCCCO)ccc2N1C(=O)Cc1ccc(OC)cc1`, the z-score was -0.38 (inactive).
In the case of `COCCOC(=O)N1C(=O)[C@@]2(c3cc(C#CCNC(N)=O)ccc31)[C@H](c1ccc(OCCO)cc1)N1[C@H](c3ccccc3)[C@H](c3ccccc3)OC(=O)[C@H]1[C@@H]2C(=O)N1CCc2cc(OC)c(OC)cc2C1`, the z-score is reported as 1.41 (inactive).
In the case of `COCCOC(=O)N1C(=O)[C@@]2(c3cc(C#CC4(O)CCCCCC4)ccc31)[C@H](C(=O)N1CCCCCCC1)[C@H]1C(=O)O[C@H](c3ccccc3)[C@H](c3ccccc3)N1[C@@H]2c1ccccc1OCCO`, the z-score is reported as -1.07 (inactive).
In the case of `C=C(COC)/C(=C/C[C@H](OC(=O)c1ccncc1)c1cccc(OCCO)c1)c1cc(C(=O)OC)ccc1OC`, the z-score is reported as -1.01 (inactive).
With `COc1c(C)cc(-c2cc3c(c(-c4ccc(Oc5ccccc5)cc4)n2)[Si](C(C)C)(C(C)C)OC3)cc1C` the z-score was 0.818 (inactive).
With `CCOC(=O)C1=CCC(c2ccc(C#N)cc2)N(S(=O)(=O)c2ccc(C)cc2)C1` (stereo unspecified) the z-score was 0.0767 (inactive).
In the case of `CCOC(=O)C1=C[C@@H](C(C)C)N(S(=O)(=O)c2ccc(C)cc2)[C@H]1c1ccc(C(C)C)cc1`, the z-score is reported as 2.04 (inactive).
With `CCOC(=O)C1=CCC(C(C)(C)C)N(S(=O)(=O)c2ccc(C)cc2)C1` (stereo unspecified) the z-score was -1.75 (inactive).
With `CCCCC=C[C@@H](NC(=O)c1ccco1)c1ccccc1` the z-score was 1 (inactive).
For `CC(C)(C)N1CC=CC23O[C@@H]4C=CCOC(=O)[C@@H]4[C@H]2C(=O)N(CCCCCO)[C@@H]3C1=O` (stereo partly specified), the z-score was -0.0499 (inactive).
For `O=C1C=CC(=O)[C@@H]2CC(COc3ccccc3)=C3[C@@H](CCc4ccccc4)OB(O)C[C@@H]3[C@H]12`, the z-score was -8.15 (active).
In the case of `Cc1ccccc1C(O)C1C=CC2C(=O)N(C)C(=O)C2N1N1CCCCC1` (stereo unspecified), the z-score is reported as 0.619 (inactive).
With `CCOC(=O)C[C@H]1[C@H](OC(=O)c2ccc(C(=O)c3ccccc3)cc2)[C@@H](NC(=O)C2CCCCC2)c2cc(OCCCO)ccc2N1C(=O)c1ccccc1` the z-score was 0.358 (inactive).
For `Cc1ccc(S[C@]2(C(=O)NCC(C)C)CC(=O)N(Cc3ccccc3Cl)[C@@H]2c2ccc(CO)cc2)cc1`, the z-score was -0.751 (inactive).
With `COc1cccc(C(=O)O[C@H]2CC[C@]3(C)C4=C(CCC3C2(C)C)[C@]2(C)CC[C@H]([C@H](C)CCCC(C)C)[C@@]2(C)CC4)c1` (stereo partly specified) the z-score was -1.08 (inactive).
